From PubChem BioAssay

Assay: MRP1 drug-resistance reversers in H69AR cells – cell-based, doxorubicin co-treatment, pilot screen (AID 601)
Settings: H69AR cells + 2 uM doxorubicin, CellTiter-Glo, 72 h; measured here: viability with 2 uM doxorubicin; at 10 µM; stronger effect = lower value

| SMILES | viability |
| --- | --- |
| CCn1c(=O)cc(SCC(=O)Nc2cccnc2)c2ccccc21 | 89.3% |
| c1ccc2c(c1)CNc1ccccc1C2 | 98% |
| O=C(Nc1cccc(C(F)(F)F)c1)c1ccco1 | 84% |
| CCC(c1nnc(SCC(=O)NCC2CCCO2)n1Cc1ccccc1)N(C)C (stereo not given) | 83.3% |
| COC(=O)c1cc(Br)c(=O)n(-c2ccc(OC)cc2)c1 | 86.8% |
| COc1cccc(OCc2nc3ccccc3[nH]2)c1 | 88.3% |
| O=c1c2c(-c3ccccc3)csc2nc2n1CCC2 | 84.4% |
| COc1cccc(C(=O)CN2CCC(NC(=O)NC3CCCCC3)CC2)c1 | 91.5% |
| COc1ccc(OC)c(C(=O)COC(=O)c2cc(C)oc2C)c1 | 87.9% |
| O=C(Nc1ccccc1C(=O)N1CCN(c2ccccc2)CC1)c1ccco1 | 94.2% |
| Cc1ccc(C(c2nnnn2CCC(C)C)N2CCN(C)CC2)cc1 (stereo not given) | 93.2% |
| COC(=O)C(C)Oc1ccc2c3c(c(=O)oc2c1)CCCCC3 (stereo not given) | 92.8% |
| COc1ccccc1N1CCN(C(=O)c2ccc(S(=O)(=O)N3CCCCCC3)cc2)CC1 | 88% |
| COc1ccc(CCNC(=O)CC2COc3ccccc3O2)cc1OC (stereo not given) | 80.8% |
| Cc1cccc(-c2noc(CCC(=O)Nc3ccccc3)n2)c1 | 84.9% |
| C=CCn1c(=O)/c(=C/c2ccc(O)cc2)s/c1=C(/C#N)c1nnc2n1CCCCC2 | 77% |
| O=C(NCCCNC1CCCCC1)c1ccc(/C=N/O)nc1 | 98.6% |
| O=C(CSc1nnnn1-c1ccccc1)c1cc2ccccc2oc1=O | 78.3% |
| Cc1ccc(Nc2nc(N)nc(CN3CCCCCC3)n2)cc1 | 88.8% |
| c1cncc(-c2nnc(-c3ccco3)o2)c1 | 89% |

| SMILES | viability |
| --- | --- |
| COc1ccc(OC)c(C2=NOC(C(=O)NCCN3CCOCC3)C2)c1 (stereo not given) | 85.3% |
| C/C(=N\O)C(C)/[N+]([O-])=C/c1nc(C)c(C)n1O (stereo not given) | 102% |
| COc1ccc(CNC(=O)c2cc(-c3ccc(OC)c(OC)c3)on2)cc1 | 85.6% |
| C=CCOc1ccc(/C(O)=C2\C(=O)C(=O)N(CCOC)C2c2cccnc2)cc1 (stereo not given) | 88.4% |
| C=CCN1C(=O)/C(=C2\SC(N3CCOCC3)=NC2=O)c2cc(Br)ccc21 | 87.5% |
| COc1ccccc1Nc1nc2ccccc2[nH]1 | 83.4% |
| Cn1nnnc1SCSc1nnnn1C | 89.4% |
| CN(CC(=O)Nc1ccc2c(c1)OCCO2)S(=O)(=O)c1ccc(Br)s1 | 94% |
| CCn1c(=O)n(CC(=O)NCc2ccccc2OC)c(=O)c2ccccc21 | 97.4% |
| O=C1NC(c2ccco2)Nc2ccccc21 (stereo not given) | 90.8% |
| COCCNC(=O)C(c1ccc(C)o1)N(Cc1ccc(F)cc1)C(=O)Cn1nnc2ccccc21 (stereo not given) | 94.7% |
| C=CCn1cnc2c(NCc3ccccc3)ncnc21 | 100% |
| Cc1ccc2cc(CN(CC3CCCO3)S(=O)(=O)c3ccc4c(c3)OCCO4)c(=O)[nH]c2c1C (stereo not given) | 82.9% |
| COc1ccccc1C1c2c(oc3ccc(Cl)cc3c2=O)C(=O)N1c1cc(C)on1 (stereo not given) | 75.7% |
| CC(C)=CC/C=C1\CCC(C(=O)O)C(C(=O)O)C1 (stereo not given) | 83.2% |
| COCCOC(=O)c1c(C)oc2ccc(NS(=O)(=O)c3ccc(F)cc3)cc12 | 95.2% |
| Cc1ccc(C)c(N2CCN(C(=O)CCCn3c(=S)[nH]c4cc5c(cc4c3=O)OCO5)CC2)c1 | 89.2% |
| CCC(C)N=C1SCC(C)(/C=N/O)S1 (stereo not given) | 95.8% |
| CCSc1nc2ccccc2n1CC(N)=O | 82.2% |
| C=CCn1c(SCC(=O)NC2CCCCC2)nnc1-c1sc(N)nc1C | 94.9% |

Same assay, conditions: H69AR cells, CellTiter-Glo, 72 h; compound alone cytotoxicity; at 10 µM

| SMILES | viability |
| --- | --- |
| CCn1c(=O)cc(SCC(=O)Nc2cccnc2)c2ccccc21 | 104% |
| c1ccc2c(c1)CNc1ccccc1C2 | 93.1% |
| O=C(Nc1cccc(C(F)(F)F)c1)c1ccco1 | 103% |
| CCC(c1nnc(SCC(=O)NCC2CCCO2)n1Cc1ccccc1)N(C)C (stereo not given) | 89.2% |
| COC(=O)c1cc(Br)c(=O)n(-c2ccc(OC)cc2)c1 | 94.5% |
| COc1cccc(OCc2nc3ccccc3[nH]2)c1 | 95.8% |
| O=c1c2c(-c3ccccc3)csc2nc2n1CCC2 | 79.4% |
| COc1cccc(C(=O)CN2CCC(NC(=O)NC3CCCCC3)CC2)c1 | 98.1% |
| COc1ccc(OC)c(C(=O)COC(=O)c2cc(C)oc2C)c1 | 92.7% |
| O=C(Nc1ccccc1C(=O)N1CCN(c2ccccc2)CC1)c1ccco1 | 100% |
| Cc1ccc(C(c2nnnn2CCC(C)C)N2CCN(C)CC2)cc1 (stereo not given) | 98.8% |
| COC(=O)C(C)Oc1ccc2c3c(c(=O)oc2c1)CCCCC3 (stereo not given) | 103% |
| COc1ccccc1N1CCN(C(=O)c2ccc(S(=O)(=O)N3CCCCCC3)cc2)CC1 | 85.5% |
| COc1ccc(CCNC(=O)CC2COc3ccccc3O2)cc1OC (stereo not given) | 85.4% |
| Cc1cccc(-c2noc(CCC(=O)Nc3ccccc3)n2)c1 | 91.2% |
| C=CCn1c(=O)/c(=C/c2ccc(O)cc2)s/c1=C(/C#N)c1nnc2n1CCCCC2 | 85.5% |
| O=C(NCCCNC1CCCCC1)c1ccc(/C=N/O)nc1 | 103% |
| O=C(CSc1nnnn1-c1ccccc1)c1cc2ccccc2oc1=O | 74.2% |
| Cc1ccc(Nc2nc(N)nc(CN3CCCCCC3)n2)cc1 | 78.4% |
| c1cncc(-c2nnc(-c3ccco3)o2)c1 | 105% |

| SMILES | viability |
| --- | --- |
| COc1ccc(OC)c(C2=NOC(C(=O)NCCN3CCOCC3)C2)c1 (stereo not given) | 90.6% |
| C/C(=N\O)C(C)/[N+]([O-])=C/c1nc(C)c(C)n1O (stereo not given) | 92.8% |
| COc1ccc(CNC(=O)c2cc(-c3ccc(OC)c(OC)c3)on2)cc1 | 94.4% |
| C=CCOc1ccc(/C(O)=C2\C(=O)C(=O)N(CCOC)C2c2cccnc2)cc1 (stereo not given) | 103% |
| C=CCN1C(=O)/C(=C2\SC(N3CCOCC3)=NC2=O)c2cc(Br)ccc21 | 83.1% |
| COc1ccccc1Nc1nc2ccccc2[nH]1 | 72.8% |
| Cn1nnnc1SCSc1nnnn1C | 96.9% |
| CN(CC(=O)Nc1ccc2c(c1)OCCO2)S(=O)(=O)c1ccc(Br)s1 | 83.3% |
| CCn1c(=O)n(CC(=O)NCc2ccccc2OC)c(=O)c2ccccc21 | 101% |
| O=C1NC(c2ccco2)Nc2ccccc21 (stereo not given) | 97.8% |
| COCCNC(=O)C(c1ccc(C)o1)N(Cc1ccc(F)cc1)C(=O)Cn1nnc2ccccc21 (stereo not given) | 97.8% |
| C=CCn1cnc2c(NCc3ccccc3)ncnc21 | 97.1% |
| Cc1ccc2cc(CN(CC3CCCO3)S(=O)(=O)c3ccc4c(c3)OCCO4)c(=O)[nH]c2c1C (stereo not given) | 86.1% |
| COc1ccccc1C1c2c(oc3ccc(Cl)cc3c2=O)C(=O)N1c1cc(C)on1 (stereo not given) | 72.2% |
| CC(C)=CC/C=C1\CCC(C(=O)O)C(C(=O)O)C1 (stereo not given) | 104% |
| COCCOC(=O)c1c(C)oc2ccc(NS(=O)(=O)c3ccc(F)cc3)cc12 | 90.5% |
| Cc1ccc(C)c(N2CCN(C(=O)CCCn3c(=S)[nH]c4cc5c(cc4c3=O)OCO5)CC2)c1 | 94% |
| CCC(C)N=C1SCC(C)(/C=N/O)S1 (stereo not given) | 104% |
| CCSc1nc2ccccc2n1CC(N)=O | 88.8% |
| C=CCn1c(SCC(=O)NC2CCCCC2)nnc1-c1sc(N)nc1C | 95.8% |
